Bioassay records deposited in PubChem BioAssay by National Center for Advancing Translational Sciences (NCATS).
SNCA viab count: GF-AFC viability counterscreen for inhibitors of alpha-synuclein gene (SNCA) expression; AID 1671193, 2021; Potency, µM (top dose mostly 57.1 µM), inactives show top-dose activity change, negative = cytotoxicity, actives largely listed as cytotoxic; hit rate 0.12% among 150,000; HEK-293-SNCA-luc viability, GF-AFC fluorescence, 24 h;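 further: 0% = DMSO-treated cells and -100% = medium-only wells without cells; nearly all actives have a fitted effect of over 30% in size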
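Cytotoxicity counterscreen: after 24 h compound treatment of genome-edited SNCA-luciferase HEK-293 cells, live-cell protease substrate GF-AFC read by fluorescence after 30 min; activity scaled between DMSO (0%) and medium-only (-100%), curves Hill-fitted.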
hNpr1 antagonist: Natriuretic polypeptide receptor (hNpr1) antagonism - Primary qHTS | Atrial natriuretic peptide receptor 1 (Homo sapiens), P16066 | Potency, µM (titrated, usually from 46.3 µM), for the others: at the highest dose activity change, negative = inhibition, usual class: inhibitors | hit rate 1.6% among 76,000 | HEK293 hNpr1 GloSensor cGMP, ANP-stimulated luminescence | AID 1347048, 2019; calls by dose curve; further: nearly all actives have a fitted effect of over 60% in size
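HEK293 cells stably expressing human Npr1 and cGMP GloSensor pGS-40F, loaded 2 h with 2% GloSensor reagent, given compound 30 min at room temperature. Luminescence read before and 20 min after 0.1 nM hNppA.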
SNCA expr inh: Primary qHTS assay for inhibitors of alpha-synuclein gene (SNCA) expression | hit rate 0.17% among 140,000 | Potency, µM (series often up to 57.2 µM), for the others: top-dose activity change, negative = inhibition, usual class: inhibitors | HEK-293 SNCA-luciferase knock-in, luminescence, 24 h;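 further: plate controls were DMSO cells for no effect and cell-free wells for full effect; nearly all actives have a fitted effect of over 45% in size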
Luciferase inh: Firefly luciferase inhibition profiling of diverse chemical library using quantitative high-throughput screening; purified P. pyralis luciferase, luminescence, biochemical; Potency, µM (doses to about 115 µM), most hits filed as inhibitors; hit rate 2.5% among 76,000; AID 1347043, 2019; further: nearly all actives have a fitted effect of over 65% in size
Target sequence (P08659 whole entry, looked up): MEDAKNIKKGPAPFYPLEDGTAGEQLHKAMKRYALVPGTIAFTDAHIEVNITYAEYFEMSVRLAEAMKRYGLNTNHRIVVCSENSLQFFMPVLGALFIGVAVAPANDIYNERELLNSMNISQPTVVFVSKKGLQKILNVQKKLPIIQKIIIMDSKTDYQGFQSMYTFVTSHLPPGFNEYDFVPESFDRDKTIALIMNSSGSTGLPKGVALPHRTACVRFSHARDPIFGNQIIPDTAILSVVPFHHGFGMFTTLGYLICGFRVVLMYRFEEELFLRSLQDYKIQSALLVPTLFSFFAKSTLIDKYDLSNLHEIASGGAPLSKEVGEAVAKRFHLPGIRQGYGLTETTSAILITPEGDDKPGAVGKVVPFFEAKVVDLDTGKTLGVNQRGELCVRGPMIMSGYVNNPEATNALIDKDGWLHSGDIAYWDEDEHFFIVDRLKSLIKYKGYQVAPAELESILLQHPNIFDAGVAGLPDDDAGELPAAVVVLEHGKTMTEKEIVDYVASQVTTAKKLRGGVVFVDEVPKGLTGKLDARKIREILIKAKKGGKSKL
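Cell-free enzyme assay, 10nM P. pyralis luciferase, luciferin and ATP each at 10uM. Inhibition profiled over a 6-point titration, read as luminescence.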
3T3 cytotox: Cytotoxic Profiling in NIH 3T3 Cell Line of Diverse Libraries Using Quantitative High-Throughput Screening | NIH 3T3 viability, CellTiter-Glo ATP luminescence, 48-72 h | Potency, µM (doses to about 96.7 µM), for inactives: at the highest dose activity change, negative = cytotoxicity, actives largely listed as inhibitors | hit rate 4.3% among 94,000; further: nearly all actives have a fitted effect of over 55% in size
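Cytotoxicity is measured as loss of cellular ATP: NIH 3T3 cells (400/well) are exposed to compound for 48 or 72 hr at 37 °C, then CellTiter-Glo luminescence is imaged after 10 min at room temperature.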
HEK293 tox: Cytotoxic Profiling in HEK 293 Cell Line of Diverse Libraries Using Quantitative High-Throughput Screening | Potency, µM (highest dose often 115 µM), for the others: top-dose activity change, negative = cytotoxicity, actives largely listed as inhibitors | HEK 293 viability, ATP luminescence (CellTiter-Glo), 48-72 h | AID 1345083, 2018 | hit rate 6.6% among 94,000; further: nearly all actives have a fitted effect of over 60% in size
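CellTiter-Glo luminescence (cellular ATP) was read after 48 or 72 hr of compound exposure at 37 degree Celsius. Cells were HEK 293 plated at 250 cells/well.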
An asterisk follows results filed as active; i = inactive; ? = inconclusive; / = not tested or not shown; ! = a repeat was not active; [ ] = remark or other dose. Sampled rows, rich in hits. Any-hit rate of the full collection: about 7.4%. Unless noted, the call rests on the fitted dose curve; in most records, active means well fitted curve in the direction sought with a large enough effect; inconclusive means small, poorly fitted or top-dose-only effect, or another doubt; inactive means no such curve, though single readings can be large; an effect the other way counts as inactive or inconclusive. Unless noted, on the % scale 0 is the no-effect control and ±100 the full control effect; potency means the concentration at half of the fitted maximal effect.

SMILES | SNCA viab count | hNpr1 antagonist | SNCA expr inh | Luciferase inh | 3T3 cytotox | HEK293 tox
O=C(NCc1ccccc1)c1ccccc1OC1CN(Cc2ccc(F)c(F)c2)C1 | -18.4% | -13.4% | ? | i | 39.8µM* | ?
CSc1ccc(-c2cccc(C(=O)NCCNC(=O)Cc3cccc(Cl)c3)c2)cc1 | 7.4% | / | -0.8% | / | -29.0% | ?
Cc1nc(CN(C)Cc2nc(-c3cccc(Cl)c3)oc2C)no1 | 14.3% | -8.2% | 39.3% | i | ? | -30.3%
O=C(Nc1ccc(Oc2cccnc2)cc1)C1CCN(CCCc2ccccc2)CC1 | 5.2% | -11.9% | 48.8% | i | ? | 25.1µM*
COc1ccc(OC)c(CNC(=O)C2Cn3cccc3C(=O)N2Cc2cccnc2)c1 (stereo not given) | -22.1% | -6.0% | -13.7% | i | 1.2% | -15.1%
O=C(Nc1cccc(-n2cccn2)c1)C1CCCN(Cc2cccc(F)c2F)C1 (stereo not given) | -10.9% | -14.4% | -0.6% | i | ? | 31.6µM*
COc1ccccc1-c1cnc(Nc2cccnc2OC)c2c1CCO2 | -14.4%[87.6 µM] | -22.5%[70.6 µM] | 9.7%[87.6 µM] | ? | ? | 28.2µM*
COc1ccc2nc(C[C@@H]3C[C@@H](C(C)C)[C@H](CN(Cc4ccccc4F)Cc4ccccc4F)C=C3C)[nH]c2c1 | -17.8% | 0.8% | ? | i | 14.1µM* | ?
Cc1cccc(CN2CCNc3cnc(OCc4cccnc4)cc3C2)c1 | -11.1%[87.6 µM] | ? | -24.0%[87.6 µM] | i | ? | 100µM*
CN1CCC(NC(=O)C(C)(C)Oc2nn(Cc3cccc(Cl)c3)c3ccccc23)CC1 | ? | -26.1%[70.6 µM] | ? | i | 31.6µM* | 39.8µM*
CCOc1ccccc1NC(=O)CCc1c(C)nc2cc(-c3ccccc3)nn2c1C | 8.1% | / | -17.2% | / | / | /
O=C(Nc1ccccc1)NC1CCN(Cc2cccc(-c3cccs3)c2)CC1 | -7.2%[12.5 µM] | / | ? | / | 14.1µM* | 20µM*!
Cc1ccc(CNC(=O)Cn2ccn3nc4c(c3c2=O)CCCCC4)cc1 | 7.2% | 3.4% | -15.6% | i | 1.1% | 1.8%
CCOc1cc(C(=O)NC2CCN(c3cc(-c4ccc(OC)cc4)[nH]n3)C2)cc(OCC)c1OCC (stereo not given) | -27.5% | 3.0% | 1.9% | i | 22.4µM* | 39.8µM*
Cc1ccccc1CN1Cc2nc(-c3ccccc3)ccc2OCC1=O | -20.4%[87.6 µM] | -5.9%[70.6 µM] | -24.7%[87.6 µM] | i | ? | 89.1µM*
COc1cc(C(=O)NC2CCCN(c3cc(-c4ccccc4)[nH]n3)C2)cc(OC)c1OC (stereo not given) | -13.6% | -9.8% | 39.3% | 35.5µM* | ? | ?
c1ccc(Cn2cc(CN3CCCOCC3)c(-c3cc4ccccc4o3)n2)cc1 | -16.9% | 1.4% | 2.8% | 35.5µM* | ? | ?
CC(C)(Oc1nn(Cc2cccc(Cl)c2)c2ccccc12)C(=O)NCc1cnccn1 | -21.4%[87.6 µM] | -23.3%[70.6 µM] | -5.2%[87.6 µM] | i | ? | 89.1µM*
CCN(CC)C(=O)C[C@@H]1c2nc(NC(=O)c3ccco3)sc2C[C@@H]2[C@](C)(CO)[C@H](O)CC[C@]21C | -16.7% | -6.3% | 8.3% | i | -14.1% | -9.0%
CCOc1ccc(NC(=O)CCNc2c(C)nc3cnccn23)cc1 | -3.3% | -9.6% | -14.3% | i | ? | ?
COc1ccc2nc(C[C@@H]3C[C@@H](C(C)C)[C@H](CN)C=C3C)[nH]c2c1 | ? | 0.9%[70.6 µM] | -11.6%[87.6 µM] | i | 70.8µM* | ?
COc1ccccc1-c1nnc2ccc(C(=O)NCc3ccccc3)cn12 | -3.2% | / | -14.1% | / | -28.4% | -19.5%
COc1cc(OC)cc(C(=O)NC2CCCN(c3cc(-c4ccccc4)[nH]n3)C2)c1 (stereo not given) | -23.7% | 0.0% | ? | 25.1µM* | ? | 39.8µM*
O=c1[nH]c(C2CCCN(Cc3ccccc3)C2)nc2ccc(F)cc12 (stereo not given) | -15.6%[87.6 µM] | -12.2%[70.6 µM] | -22.2%[87.6 µM] | i | 28.2µM*! | 50.1µM*!
CC(C)CCN1CCCC2(C1)C(=NC1CCCC1)NC(=O)N2c1cccnc1 (stereo not given) | 3.3% | / | -14.9% | / | 7.08µM* | ?
SMILES | SNCA viab count | hNpr1 antagonist | SNCA expr inh | Luciferase inh | 3T3 cytotox | HEK293 tox
COc1ccccc1-c1cnc(Nc2cccnc2)c2c1CCO2 | -16.5%[87.6 µM] | ? | 15.1%[87.6 µM] | ? | ? | 79.4µM*
Cc1noc(C)c1C(=O)N1Cc2ccccc2OC2(CCN(C(=O)N(C)C)CC2)C1 | 3.0% | / | -0.9% | / | i | i
CN1C[C@H](NCc2cnn(C)c2)CCC[C@@H](C(=O)NCc2cc(F)cc(F)c2)CC1=O | 3.6%[87.6 µM] | 3.1%[70.6 µM] | -20.6%[87.6 µM] | i | 4.2%[174 µM] | i
O=C(NCCc1ccc(Cl)cc1)c1cc(-c2ccccc2)c2nncn2n1 | 1.2% | / | ? | / | ? | ?
Cc1cccc(CN2CCNc3cc(-c4ccnc(C)c4)ncc3C2)c1 | ? | -16.5%[70.6 µM] | 0.5%[87.6 µM] | ? | ? | 39.8µM*
Cc1cccc(NC(=O)N2CCCCCC2CN2CCc3ccccc3C2)c1 (stereo not given) | -12.6% | -16.8% | -10.3% | i | ? | ?
COc1ccc(-c2ccc3ncc(Nc4cccc(F)c4)n3n2)cn1 | -16.3%[87.6 µM] | -16.5%[70.6 µM] | 31.5%[87.6 µM] | ? | ? | 63.1µM*
COc1cccc(NC(=O)[C@@H]2C[C@@H](c3cccc(C(F)(F)F)c3)N(C)C2)c1 | -10.6%[87.6 µM] | -19.7%[70.6 µM] | ? | i | 79.4µM* | 100µM*
c1ccc(OCc2nc(C3CCCNC3)no2)cc1 (stereo not given) | -3.8%[12.5 µM] | -1.6% | 28.6% | i | -13.0% | 12.3%
Cc1nc(-c2cccc(Cl)c2)n(CC(=O)NC(C)C)c(=O)c1CCO | -11.3% | 2.0% | -7.7% | i | -8.9% | ?
c1ccc(CN2CCCCC2c2nc(CCOCC3CCCC3)no2)nc1 (stereo not given) | 4.2%[12.5 µM] | 5.1% | 22.4µM* | i | ? | ?
O=C(NCC1Cn2cccc2CN1Cc1ccccc1)c1ccsc1 (stereo not given) | -4.9% | 2.4% | 7.2% | i | -5.3% | 2.4%
CCCNC(=O)c1cccc2c1CCN2S(=O)(=O)c1cccc(C)c1 | -3.6% | ? | -1.9% | i | ? | ?
O=C(NCCc1ccccc1)c1cc(-c2ccsc2)c2nncn2n1 | -12.0% | / | 10.4% | / | ? | 39.8µM*
CC1=C[C@@H](CNC(=O)c2ccccn2)[C@H](C(C)C)C[C@H]1CC(=O)N1CCCC1 | ? | -4.1%[70.6 µM] | ? | i | 100µM* | ?
COCCN1CCNc2nc(COc3ccc(Cl)cc3OC)n(Cc3ccccc3)c2C1=O | -6.0% | -6.6% | 4.6% | i | -33.6% | ?
O=C(NC1CCN(Cc2cccc(-c3cccs3)c2)CC1)c1ccc(Cl)cc1 | 0.1%[12.5 µM] | / | ? | / | -21.0% | ?
